Measurements published in PubChem BioAssay (NCI).
Compounds without any hit were thinned out: in the full panel of roughly 79,000, 15% have a hit. Activity calls are given as the source filed them. Cut-off read from the data, not from the text of the source: active = growth inhibition above about 70%; inactive = the rest. Where a SMILES comes first, the peptide text is derived from it. [ ]: non-standard residue; d: D form. ξ: configuration not given here. ξA = CC(N)C(=O)O

Legend:
[1] = NCI Yeast Anticancer Drug Screen. Data for the rad50 strain (AID 155);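 note: 0% = growth of vehicle-only cultures of the same strain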; conditions: S. cerevisiae rad50 strain growth inhibition; at 50.0 µM; active compounds read high
Method in brief: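 A DNA repair-deficient yeast mutant serves as the test organism; compound-induced growth inhibition is calculated against vehicle-treated cells.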

[2] = NCI Yeast Anticancer Drug Screen. Data for the mec2-1 strain (AID 157); conditions: S. cerevisiae mec2-1 strain, at 50.0 µM, active compounds read high
Method in brief: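 Yeast mec2-1 mutant treated with compound. Readout: growth inhibition vs vehicle controls.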

[3] = NCI Yeast Anticancer Drug Screen. Data for the sgs1 mgt1 strain (AID 161);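 note: 0% = growth of cultures given vehicle only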; conditions: S. cerevisiae sgs1 mgt1 strain, at 50.0 µM, active compounds read high
Method in brief: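 Test agents were incubated with a DNA-repair-mutant yeast strain. Growth was then read and compared against vehicle-treated controls.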

[4] = NCI Yeast Anticancer Drug Screen. Data for the cln2 rad14 strain (AID 165);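 note: 0% = growth equal to vehicle treated cultures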; conditions: S. cerevisiae cln2 rad14 strain, at 50.0 µM, active compounds read high
Method in brief: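 cln2 rad14 yeast strain; compound exposure; growth inhibition read vs vehicle controls.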

[5] = NCI Yeast Anticancer Drug Screen. Data for the bub3 strain (AID 167); conditions: S. cerevisiae bub3 mutant strain, at 50.0 µM, active compounds read high
Method in brief: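 Inhibition values come from growth of compound-treated mutant yeast normalised to vehicle-treated controls.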

[6] = NCI Yeast Anticancer Drug Screen. Data for the mlh1 rad18 strain (AID 175); conditions: S. cerevisiae mlh1 rad18 strain growth inhibition; at 50.0 µM; active compounds read high
Method in brief: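 Yeast w/ defined DNA-repair lesions; compound exposure; growth vs vehicle controls → % inhibition.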

Measured: growth inhibition

BrC1=NOC2c3cccc4cccc(c34)C12 (configuration not stated)
inactive: [1] 2.4% | [2] 8.95% | [3] 19.6% | [4] 42% | [5] 34% | [6] 22.8%

Cc1cc(Cl)cc(Cl)c1OCC(=O)Nc1ccc(Cl)cc1
inactive: [1] 6.45% | [2] 2.45% | [3] 8.5% | [4] 4% | [5] 21.9% | [6] -7.7%

Cc1cc2c(nn1)CCc1c-2no[n+]1[O-]
inactive: [1] 3.15% | [2] -32.1% | [3] -10.4% | [4] 22.5% | [5] 3.45% | [6] -2.8%

CCCNC(=O)Nc1ccc(Nc2ccccc2)cc1
inactive: [1] 5.9% | [2] 2.5% | [3] -0.5% | [4] 4.4% | [5] 18.2% | [6] 2%

CCB1OC2C(COC(C)=O)OC(OC(C)=O)C2O1 (configuration not stated)
inactive: [1] -7.4% | [2] -9.6% | [3] -9.55% | [4] -9.25% | [5] -6.9% | [6] -10.1%

CC(C)(C)C(=O)C(c1ccc(-c2cscn2)cc1)c1ccc(-c2cscn2)cc1
inactive: [1] -2% | [2] -2.8% | [3] -1.1% | [4] 1.3% | [5] -5.3% | [6] -22.2%

CN(C)C(=O)C1OC1(C)c1ccccc1 (configuration not stated)
inactive: [1] -7.75% | [2] -5.25% | [3] -3.35% | [4] -20.9% | [5] -1.3% | [6] -7.95%

CC(=O)C1CCCCCCC1=O (configuration not stated)
inactive: [1] 16.1% | [2] -5.35% | [3] 4.9% | [4] -15.8% | [5] -11.8% | [6] 16.1%

CC(=O)Oc1cc2c(c3ccccc13)CCC2=O
inactive: [1] 13.4% | [2] 7.2% | [3] -7.85% | [4] -0.9% | [5] 20.4% | [6] 6.05%

CC(=O)Oc1cc(OC(C)=O)c(OC(C)=O)c2c1CCCC2
inactive: [1] 6.45% | [2] 14.8% | [3] 6.65% | [4] -91.1% | [5] 16.4% | [6] 56.7%

CC1=C(C(=O)CC(=O)Nc2ccc(Cl)c(Cl)c2)Sc2ccccc2N1
inactive: [1] 8.1% | [2] 21.9% | [3] -4.3% | [4] 13.7% | [5] 0.25% | [6] 20.9%

C[Si](C)(C)/C(=N/Nc1ccc([N+](=O)[O-])cc1[N+](=O)[O-])c1ccccc1
inactive: [1] -13.2% | [2] 9.9% | [3] -12.9% | [4] -13.6% | [5] -7.9% | [6] -7.15%

O=C(/C=C/c1ccccc1)[c-]1[c-][c-][c-][c-]1.[Fe].[c-]1[c-][c-][cH-][c-]1
inactive: [1] 10.9% | [2] 11.6% | [3] 9.05% | [4] 8.1% | [5] 13.8% | [6] 13.2%

COc1ccc(/C(Cl)=C(\CNc2ccccn2)c2ccccc2)cc1OC
inactive: [1] -14.4% | [2] -21.9% | [3] -39.9% | [4] -22.7% | [5] 2.3% | [6] -34.1%

CCn1c(C)[n+](CC)c2ccc(C(C)=O)cc21
inactive: [1] -0.35% | [2] -19.7% | [3] -3.95% | [4] 8.95% | [5] 2.55% | [6] -8.75%

C[n+]1ccccc1C(=O)O
inactive: [1] 29.3% | [2] 28.9% | [3] 50.4% | [4] 26.6% | [5] 31.3% | [6] 40.4%

C[N+](C)(C[Si](C)(C)C)C1CCCCCCCCCCC1
inactive: [1] 11.4% | [2] 1.3% | [3] -8.8% | [4] -10.9% | [5] 14.1% | [6] 22.2%

O=C(NC(Nc1ccc(F)cc1)(C(F)(F)F)C(F)(F)F)C(C(F)(F)F)C(F)(F)F
active: [1] 87.4% | [2] 88.6% | [3] 91.8% | [4] 92.2% | [5] 90.7% | [6] 93.2%

CN=C1C=C(/N=C2/C=C(N/C(=C\C#N)C(C)(C)O)OC2(C)C)OC1(C)C
inactive: [1] -10.6% | [2] -5.3% | [3] 13.6% | [4] 7.1% | [5] 23.9% | [6] 28.6%

CC(NC(=O)CNC(=O)CNC(=O)CNC(=O)CN)C(=O)O (configuration not stated) (H-GGGG[ξA]-OH)
inactive: [1] -26.9% | [2] -30.9% | [3] -8.55% | [4] -10.6% | [5] -14.5% | [6] -31.6%

S=C(N1CCN(c2ccc(Cl)c(Cl)c2)CC1)N1CCN(c2ccc(Cl)c(Cl)c2)CC1
inactive: [1] 7.8% | [2] 22.2% | [3] 27.9% | [4] 12% | [5] 5.55% | [6] 20.2%

CC(=O)CCC(CCCC(CCC(C)=O)[N+](=O)[O-])[N+](=O)[O-] (configuration not stated)
inactive: [1] -7.3% | [2] 15.3% | [3] 0.9% | [4] -9.4% | [5] 13.9% | [6] 4.15%

Cc1ccc(C(CCl)c2ccc(C)cc2)cc1
inactive: [1] -18.1% | [2] -1.45% | [3] -0.35% | [4] -36.5% | [5] -21.5% | [6] -2.95%

CCCCCCCCCCCCCCCC[N+](C)(C)CCNC(C)=O
active: [1] 99.2% | [2] 99.6% | [3] 99.7% | [4] 98.7% | [5] 99.2% | [6] 99.5%

O=S(=O)(Nc1ccccc1Cl)c1ccc(F)cc1
inactive: [1] -5.85% | [2] -16.1% | [3] -6.6% | [4] 4.7% | [5] -24% | [6] 20.9%

CCCNc1nnnn1CCC
inactive: [1] 3.15% | [2] 5.05% | [3] -0.4% | [4] 4.25% | [5] 10.9% | [6] -0.05%

COc1c2c(c(OC)c3c1C(=O)c1ccccc1C3=O)CC=CC2
inactive: [1] -10.6% | [2] 4.7% | [3] -15.4% | [4] -14.7% | [5] -4% | [6] -4.3%

CCOC(=O)C(C#N)(C1C=CCC1)C1C=CCC1 (configuration not stated)
inactive: [1] -1.9% | [2] -0.1% | [3] 14.3% | [4] 43.9% | [5] 46.3% | [6] 13.3%

Nc1cc(C(=O)O)cc2ccccc12
inactive: [1] 14.8% | [2] -5.35% | [3] 0.1% | [4] -7.95% | [5] -2.95% | [6] 26.6%

COc1ccc(OC)c(NCc2ccccc2)c1
inactive: [1] -8.6% | [2] -2.5% | [3] -13.9% | [4] -88.5% | [5] -0.4% | [6] 3.65%

COc1ccccc1NC(=O)C1=C(C)NC(C)=C(C(=O)Nc2ccccc2OC)C1c1ccc(C(C)C)cc1
inactive: [1] 18.2% | [2] 3.35% | [3] 11.8% | [4] 29.6% | [5] -11.8% | [6] 33.8%

COC(=O)C(=O)C(C(=O)C(=O)Nc1ccccc1[N+](=O)[O-])c1nc2ccc([N+](=O)[O-])cc2[nH]c1=O (configuration not stated)
inactive: [1] 17.8% | [2] 15.2% | [3] 5% | [4] 26.6% | [5] 27.8% | [6] 20.7%

CCC(=O)c1ccc2c(ccc3ccccc32)c1O
inactive: [1] -18.3% | [2] -6.8% | [3] -4.15% | [4] -22.1% | [5] 2.85% | [6] -11.6%

O=C(Nc1ccccc1)c1ccccc1Cl
inactive: [1] 24.5% | [2] -0.15% | [3] 0.35% | [4] 2.8% | [5] -3.05% | [6] 12.3%

Cc1ccc(-n2c(=S)n(-c3ccccc3C)c3nc4ccccc4nc2/c3=N\Nc2ccccc2)cc1
inactive: [1] -6.85% | [2] 3.5% | [3] -14.8% | [4] -16.1% | [5] 1.3% | [6] -22.1%

CN(C)CC1(Cc2ccccc2)CCC(Cc2ccccc2)C1=O (configuration not stated)
inactive: [2] 63.4% | [4] 54% | [5] 45.6%
active: [1] 85.5% | [3] 85.3% | [6] 86.3%

c1ccc(C2=NCCN2)nc1
inactive: [1] 8.1% | [2] 0.9% | [3] -5.7% | [4] -1.15% | [5] 0.65% | [6] 6.55%
